Here are results for 52 compounds from ChEMBL document CHEMBL3988442, “University of Dundee, Small-Polar-MMV Screening Library” (2021).

SMILES strings stand for the structures.

Test [1] addresses T1, Aspartate--tRNA(Asp/Asn) ligase (Mycobacterium tuberculosis (strain ATCC 25618 / H37Rv)) (UniProt P9WFW3).
T1 sequence (whole entry): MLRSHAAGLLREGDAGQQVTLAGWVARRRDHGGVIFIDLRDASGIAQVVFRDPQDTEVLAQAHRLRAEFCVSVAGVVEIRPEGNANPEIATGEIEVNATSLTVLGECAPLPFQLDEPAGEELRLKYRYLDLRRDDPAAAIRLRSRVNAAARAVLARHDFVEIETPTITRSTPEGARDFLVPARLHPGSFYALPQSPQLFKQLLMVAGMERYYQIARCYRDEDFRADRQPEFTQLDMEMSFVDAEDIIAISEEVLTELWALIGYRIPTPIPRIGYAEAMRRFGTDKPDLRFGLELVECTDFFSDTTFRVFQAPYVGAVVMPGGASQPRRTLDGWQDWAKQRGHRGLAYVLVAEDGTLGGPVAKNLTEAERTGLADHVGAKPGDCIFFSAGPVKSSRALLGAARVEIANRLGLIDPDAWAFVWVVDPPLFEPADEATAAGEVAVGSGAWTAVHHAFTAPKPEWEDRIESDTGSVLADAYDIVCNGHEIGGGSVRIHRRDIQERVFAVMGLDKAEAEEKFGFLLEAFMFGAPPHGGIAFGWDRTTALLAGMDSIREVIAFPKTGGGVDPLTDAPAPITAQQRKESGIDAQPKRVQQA
Description: Assay for Asp RNA synthetase-1 from Mycobacterium tuberculosis. Type of test: functional. Also noted: scale not given: direction of the effect not stated beside the values. As to conditions: 30 µM.

The target in test [2] is Shiga toxin 2 (Escherichia coli O157:H7) (UniProt P09385+P09386). Description: E. coli 0.157:H7 Shiga Toxin SOP - stx2 screening assay. Type of test: functional. Also noted: scale not given: direction of the effect not stated beside the values. The note with it: 30 µM.

Turning to `Cc1cc(CN2CCOC(CN(C)C)C2)no1` (centres undefined), the Percent Effect worked out at 1.81% in test [1] and 26.2% in test [2].

For the compound `Cc1cc(C)cc(OCCC(=O)N2CCCC(n3cncn3)C2)c1` (centres undefined), the Percent Effect in test [1] is -4.66%; in test [2] it was 5.55%.

In the case of `Cc1ccc(NC2CCN(C(=O)Cn3nc(C)cc3C)CC2)nn1`, the Percent Effect in test [1] was -3.3%; in test [2], 28.3%.

Take `CC(OCC1CC1)C(=O)N1CCCN(c2ncccc2C#N)CC1` (centres undefined): the Percent Effect came out at 2.42% in test [1] and 27.5% in test [2].

Regarding `Cc1nn(C)c(N2CCOCC2)c1CNC(c1cccs1)C(C)C` (centres undefined), the Percent Effect in test [1] was determined as 1.8%; in test [2], 25.3%.

In the case of `N#Cc1ccc(F)c(CN2CCCC2Cn2cccn2)c1` (centres undefined), the Percent Effect in test [1] was found to be 0.262%; in test [2], 1.36%.

`Cc1ccc(NC(=O)c2n[nH]c(-n3cnnc3)n2)cc1C`: the results for the Percent Effect in test [1] and in test [2] were 4.15% and -18.5%, respectively.

In the case of `CN(CC(=O)N1CCCC1c1cnn(C)c1)c1ccc(Cl)cn1` (centres undefined), the Percent Effect in test [1] was -2.16%; in test [2], 29.7%.

With `CCN(CCNC(=O)c1ccccc1OCCOC)C1CC1`, the values for the Percent Effect in test [1] and in test [2] were -0.655% and -72%, respectively.

Take `CC(C(=O)Nc1ccc(N2CCCC2)nc1)n1cncn1` (centres undefined): the Percent Effect came to 0.459% in test [1] and 11.3% in test [2].

Turning to `NCc1cn(-c2ccccc2C(=O)NCc2ccccc2)cn1`, the Percent Effect in test [1] is -1.51%; in test [2], -5.86%.

As for `CCN1CCN(CC(O)c2ccc(F)cc2)CC1` (centres undefined), the Percent Effect in test [1] is -6.48%; in test [2] it was 19.4%.

Consider `c1cnc2c(C3CCN(Cc4ccsc4)CC3)n[nH]c2n1`, for which the Percent Effect in test [1] was -1.29%; in test [2] it was -14.5%.

Take `Cc1cc2c(=O)n3c(nc2s1)CCN(C(=O)c1cnn(C)c1C)CC3`: the Percent Effect amounted to 0.849% in test [1] and 5.44% in test [2].

`CN(C(=O)Cc1ccc(NC(=O)NC2CCC2)cc1)c1ccccc1`: the Percent Effect in test [1] is -0.27%; in test [2], -9.88%.

Consider `CCC(C)(NCC(=O)N(c1ccccc1)C(C)C)c1nc(C)cs1` (centres undefined), for which the Percent Effect was 1.2% in test [1] and -25.8% in test [2].

Take `Cc1cnn(CC2CCCN2Cc2nc3ccccc3n2C)c1` (centres undefined): the Percent Effect was 3.43% in test [1] and -9.07% in test [2].

As to `O=c1cccnn1CC1CN(Cc2ccsc2)Cc2nccn2C1` (centres undefined), the Percent Effect came out at 7.43% in test [1] and 5.53% in test [2].

In the case of `Cc1cc(CNC(=O)N2CCN(c3ccccc3)CC2)no1`, the Percent Effect in test [1] was 1.31%; in test [2] it was -2.24%.

Consider `Cc1noc(C2CCN(C(=O)c3ccc(N(C)C)nc3)CC2)n1`, for which the Percent Effect in test [1] is -4.17%; in test [2] it was -12.5%.

Regarding `CCC(=O)N1CCC2(CC1)c1nc[nH]c1CCN2S(C)(=O)=O`, the figures for the Percent Effect in test [1] and in test [2] were -2.17% and 14.6%, respectively.

In the case of `N#Cc1ccccc1N1CCCN(C(=O)CCc2nccs2)CC1`, the Percent Effect in test [1] was -8.37%; in test [2], 9.06%.

On to `O=c1cc(CN2CCCC2)nc2n1CCCN(Cc1ccsc1)C2`, for which the Percent Effect in test [1] was -4.85%; in test [2], -22.4%.

On to `O=c1c2ccccc2nc2n1CCN(Cc1cccs1)CC2`, for which the Percent Effect in test [1] stood at 1.35%; in test [2], 12%.

`CN(C)CCOCC1CN(Cc2ccsc2)Cc2ccnn2C1` (centres undefined): the Percent Effect in test [1] is -0.625%; in test [2], 3.55%.

Regarding `Cc1oc(C)c(C(=O)N2CCCN(Cc3cscn3)CC2)c1C`, the Percent Effect is -1.41% in test [1] and 26.2% in test [2].

On to `CCOc1cccc2c1OCC(C(=O)NS(=O)(=O)c1ccc(Cl)cc1)=C2`, for which the Percent Effect in test [1] amounted to 0.459%; in test [2] it was 17%.

With `COc1cc(C(=O)N2CCCS2(=O)=O)cc(Cl)c1OC`, the Percent Effect is -11.2% in test [1] and -4.54% in test [2].

On to `CCCNC(=O)C(C)NC(=O)CCc1ccccc1Br` (centres undefined), for which the Percent Effect in test [1] is 0.362%; in test [2], -18.6%.

For `CCn1cnnc1CNC(=O)N1CCN(c2cccc(OC)c2)CC1`, the Percent Effect is 0.152% in test [1] and -10.2% in test [2].

As for `CCc1noc(C(C)N(C)CC(=O)Nc2ccc(C)cc2)n1` (centres undefined), the Percent Effect is 1.52% in test [1] and -3.18% in test [2].

As to `O=C(NC1COC2(CCN(Cc3ccccn3)CC2)C1)c1ccccn1` (centres undefined), the figures for the Percent Effect in test [1] and in test [2] were -7.74% and -29.1%, respectively.

For the compound `CN1CC(=O)N(c2cccnc2)CC12CCN(C(=O)C1CCCCC1)C2` (centres undefined), the values for the Percent Effect in test [1] and in test [2] were 6.7% and -1.32%, respectively.

For `Cn1nc(CNC(=O)c2ccc(Cl)cc2)c2c1CCOC2`, the results for the Percent Effect in test [1] and in test [2] were 2.4% and -5.64%, respectively.

For the compound `Cc1cn2c(n1)CCC(NC(=O)c1c[nH]c(C)n1)C2` (centres undefined), the Percent Effect in test [1] is -7.1%; in test [2], 14.6%.

With `O=C(Nc1cc(C(F)(F)F)c[nH]c1=O)N1CCCSCC1`, the results for the Percent Effect in test [1] and in test [2] were 5.77% and 8.92%, respectively.

On to `CC(C)c1nnc2ccc(N3CCC(C(N)=O)CC3)nn12`, for which the Percent Effect in test [1] was -3.92%; in test [2] it was -20.5%.

As to `Cc1ccc(S(=O)(=O)NC(=O)c2cccc3c2OCCO3)c(C)c1`, the Percent Effect in test [1] is -3.08%; in test [2], -9.09%.

In the case of `c1cncc(CN2CCc3ncnc(C4CCOC4)c3CC2)c1` (centres undefined), the Percent Effect in test [1] was 3.1%; in test [2] it was -17.7%.

`CCc1noc(C(C)N2CCN(Cc3nc(C)c(C)o3)CC2)n1` (centres undefined): the figures for the Percent Effect in test [1] and in test [2] were -6.81% and 10.2%, respectively.

In the case of `CCN(C(=O)Nc1cccnc1OC)C1CC1`, the Percent Effect was -1.21% in test [1] and -24.9% in test [2].

Regarding `COc1ccc(CN2C[C@H]3CC[C@](O)(c4ccc(C)cn4)[C@H]3C2)c(F)c1`, the Percent Effect in test [1] was 2.93%; in test [2], 14.7%.

In the case of `CC1COCCN1Cc1nc(-c2cccc(Br)c2)no1` (centres undefined), the Percent Effect in test [1] stood at 4.5%; in test [2], 32%.

For `Cc1nn(C)c(C)c1C1CCCN1C(=O)c1cnc2n[nH]c(C)c2c1` (centres undefined), the Percent Effect was -5.16% in test [1] and -21.8% in test [2].

Consider `Cn1c(Cn2cccn2)nnc1C1CCCN(c2ccncc2)C1` (centres undefined), for which the Percent Effect in test [1] is 1.37%; in test [2] it was -3.13%.

As to `Cn1ncc2c1CCCC2NCc1cc(Br)cs1` (centres undefined), the Percent Effect in test [1] is -1.12%; in test [2], 7.1%.

Turning to `COc1ccccc1N1CCC(CNCc2cccc(O)c2)C1` (centres undefined), the Percent Effect in test [1] was 2.22%; in test [2], -10.3%.

Take `Cc1nn(-c2ccccc2)c(C)c1CNC1CCc2ncnn2C1` (centres undefined): the Percent Effect is -2.94% in test [1] and 4.77% in test [2].

For `O=S(=O)(NCC1CCOc2ccccc2C1)N1CCOCC1` (centres undefined), the results for the Percent Effect in test [1] and in test [2] were 6.99% and -16%, respectively.

Consider `COCCCN(C)C1CCCN(Cc2noc(C)n2)C1` (centres undefined), for which the figures for the Percent Effect in test [1] and in test [2] were -3.09% and -16.4%, respectively.

Take `O=C(NCCCN1CCOCC1)c1ccn(-c2ccc3ccccn23)n1`: the Percent Effect in test [1] was 3.71%; in test [2] it was -18.9%.

With `COc1ccccc1CC(=O)N1CCC(NCc2cccnc2)CC1`, the Percent Effect in test [1] was 1.11%; in test [2] it was 22.4%.
